PubChem BioAssay (EPA / NIEHS)
Values joined by “and” are separate entries in the source; they are usually repeats but may differ in a detail not shown here. Equal entries are not always repeated. Records with an inconclusive call do not appear. Where a structure was tested more than once in an assay, its records may differ in their call. Active and inactive are the calls of the source. How the source made its calls, unless noted: active means hit-call score of the fitted dose curve at least 0.9, where 1 is the maximum; inactive means score below 0.9.

Key:
[1] = molecular target: Nuclear respiratory factor 1 (Homo sapiens) (UniProt Q16656); assay: ATG_NRF1_CIS: Attagene CIS-FACTORIAL HepG2 Assay for human Nuclear Respiratory Factor 1 (NRF1) Orphan Gene (AID 2282987); details: HepG2 NRF1 cis-element reporter, Attagene multiplex; actives raise or lower the signal
Chain of Nuclear respiratory factor 1 (Homo sapiens) (Q16656 whole entry, looked up): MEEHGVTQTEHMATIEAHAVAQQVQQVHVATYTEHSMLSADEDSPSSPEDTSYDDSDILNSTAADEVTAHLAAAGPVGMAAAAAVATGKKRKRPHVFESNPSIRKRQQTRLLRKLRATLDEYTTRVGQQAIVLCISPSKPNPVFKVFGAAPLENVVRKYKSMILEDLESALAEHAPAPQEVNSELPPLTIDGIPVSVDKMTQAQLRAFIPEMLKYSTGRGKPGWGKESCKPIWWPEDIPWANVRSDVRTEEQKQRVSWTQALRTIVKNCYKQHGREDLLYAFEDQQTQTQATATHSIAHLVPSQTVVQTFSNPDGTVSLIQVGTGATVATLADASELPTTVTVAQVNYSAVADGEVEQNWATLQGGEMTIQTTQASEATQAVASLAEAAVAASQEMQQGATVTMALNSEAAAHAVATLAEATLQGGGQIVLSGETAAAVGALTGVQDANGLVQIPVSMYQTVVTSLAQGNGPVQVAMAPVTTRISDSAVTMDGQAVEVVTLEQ
In short: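 HepG2 cells transiently transfected with multiple reporter transcription units under cis-regulatory promoter control, so endogenous transcription-factor activity is read. After 24 h compound exposure, reporter mRNA quantified by RT-PCR, fluorescent labelling, HpaI digestion and capillary electrophoresis; bidirectional fitting versus DMSO.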

[2] = ATG_NFI_CIS: Attagene CIS-FACTORIAL HepG2 Assay for human Nuclear Factor I (NFI) (AID 2282989); details: HepG2 cis-regulatory reporter, NFI response element transcription; actives raise or lower the signal
In short: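 Transfected HepG2 liver cells, exposed 24 h, supplied total RNA for oligo(dT) reverse transcription and reporter-specific PCR. Labelled, HpaI-cut fragments were sized by capillary electrophoresis; DMSO set the baseline for bidirectional fitting.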

[3] = molecular target: Myc proto-oncogene protein (Homo sapiens) (UniProt P01106); assay: ATG_Myc_CIS: Attagene CIS-FACTORIAL HepG2 Assay for human Myelocytomatosis (Myc) Proto-Oncogene Transcription Factor (AID 2282990); details: HepG2, Attagene cis-reporter transcription factor activity; actives raise or lower the signal
Chain of Myc proto-oncogene protein (Homo sapiens) (P01106 whole entry, looked up): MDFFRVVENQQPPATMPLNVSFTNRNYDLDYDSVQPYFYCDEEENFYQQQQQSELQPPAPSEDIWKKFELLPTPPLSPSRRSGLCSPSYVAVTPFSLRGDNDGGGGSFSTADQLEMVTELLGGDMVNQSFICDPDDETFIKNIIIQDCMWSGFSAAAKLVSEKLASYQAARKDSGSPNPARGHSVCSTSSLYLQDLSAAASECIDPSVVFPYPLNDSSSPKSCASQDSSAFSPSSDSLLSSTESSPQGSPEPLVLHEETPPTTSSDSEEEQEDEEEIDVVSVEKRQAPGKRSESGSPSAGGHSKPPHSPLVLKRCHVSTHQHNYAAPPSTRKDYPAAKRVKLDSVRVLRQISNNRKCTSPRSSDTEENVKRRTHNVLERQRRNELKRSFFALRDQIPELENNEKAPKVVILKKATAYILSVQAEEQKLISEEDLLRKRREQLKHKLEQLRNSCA
In short: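 DMSO-normalised, bidirectionally fitted reporter mRNA signal. HepG2 cells transfected with cis reporter constructs, treated 24 h; transcripts detected by RT-PCR, 6-FAM primer extension and CE.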

[4] = ATG_NF_kB_CIS: Attagene CIS-FACTORIAL HepG2 Assay for human Nuclear Factor Kappa B (NF-kB) (AID 2282991); details: HepG2 Attagene cis-factorial NF-kB reporter mRNA; actives raise or lower the signal
In short: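 HepG2 cells transiently transfected with multiplexed cis-element reporter units measuring endogenous transcription factor activity; reporter mRNA read 24 h after dosing by RT-PCR, fluorescent labelling, HpaI digestion and capillary electrophoresis. Bidirectional fit against DMSO baseline.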

[5] = ATG_NRF2_ARE_CIS: Attagene CIS-FACTORIAL HepG2 Assay for human Nuclear Factor Erythroid 2 Related Factor 2 (NFR2) response to Antioxidant Response Elements (ARE) (AID 2282992); details: HepG2 Attagene ARE/NRF2 reporter, transcription factor activity; actives raise or lower the signal;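 on AC50: reporter mRNA level measured by RT-PCR and capillary electrophoresis fluorescence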
In short: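 Readout: reporter mRNA quantified by RT-PCR plus FAM-labelled primer extension, HpaI digestion and capillary electrophoresis, 24 h after dosing transfected HepG2 cells. Gain or loss of signal is fitted bidirectionally against DMSO baseline.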

[6] = ATG_Oct_MLP_CIS: Attagene CIS-FACTORIAL HepG2 Assay for human Octamer-Binding Transcription Factor (Oct) (AID 2282993); details: HepG2 Attagene cis-factorial Oct reporter, mRNA; actives raise or lower the signal
In short: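 Using HepG2 cells bearing transfected cis-reporter constructs, mRNA induction was read after 24 h by fluorescent RT-PCR and capillary electrophoresis, with DMSO defining baseline for gain- or loss-of-signal fits.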

[7] = molecular target: Cellular tumor antigen p53 (Homo sapiens) (UniProt P04637); assay: ATG_p53_CIS: Attagene CIS-FACTORIAL HepG2 Assay for human p53 Transcription Factor (AID 2282994); details: HepG2 p53 cis-element reporter, Attagene mRNA; actives raise or lower the signal
Chain of Cellular tumor antigen p53 (Homo sapiens) (P04637 whole entry, looked up): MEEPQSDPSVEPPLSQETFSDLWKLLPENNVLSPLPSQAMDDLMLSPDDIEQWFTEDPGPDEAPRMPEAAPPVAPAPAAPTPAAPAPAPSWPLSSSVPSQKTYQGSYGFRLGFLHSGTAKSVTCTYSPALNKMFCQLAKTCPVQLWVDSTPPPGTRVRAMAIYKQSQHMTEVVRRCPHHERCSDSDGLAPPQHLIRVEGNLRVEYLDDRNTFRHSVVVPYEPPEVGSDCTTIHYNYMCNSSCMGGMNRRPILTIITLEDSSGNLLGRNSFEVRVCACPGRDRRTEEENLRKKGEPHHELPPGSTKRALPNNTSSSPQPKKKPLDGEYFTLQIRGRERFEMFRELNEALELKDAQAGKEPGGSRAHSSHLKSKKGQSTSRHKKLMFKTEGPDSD
In short: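 Read-out: reporter mRNA by RT-PCR plus capillary electrophoresis with fluorescence detection. Human HepG2 liver cells carried transfected multi-reporter cis-element constructs, dosed 24 h. Gain or loss of signal fitted bidirectionally against DMSO control.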

[8] = BSK_3C_TissueFactor: BioMAP Diversity Plus: 3C Assay for Tissue Factor Biomarker Activity (AID 2282997); details: BioMAP 3C HUVEC, tissue factor biomarker readout; actives raise or lower the signal
In short: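 Tissue factor on primary human umbilical vein endothelium was read by ELISA 24 h after dosing, gain or loss relative to DMSO. Cytotoxicity ran alongside via SRB (0.1%, TCA-fixed, 560 nm).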

[9] = BSK_3C_uPAR: BioMAP Diversity Plus: 3C Assay for Urokinase-type plasminogen activator receptor (uPAR) Biomarker Activity (AID 2282998); details: BioMAP 3C HUVEC, uPAR biomarker ELISA; actives raise or lower the signal
In short: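 In this endothelial cell-based assay, human umbilical vein primary cells were treated with chemicals and harvested at 24 h. uPAR was quantified using ELISA, with gains or losses fitted relative to DMSO controls.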

[10] = BSK_3C_VCAM1: BioMAP Diversity Plus: 3C Assay for Vascular cell adhesion molecule 1 (VCAM1) Biomarker Activity (AID 2282999); details: BioMAP 3C HUVEC, VCAM1 ELISA, cytokine-stimulated; actives raise or lower the signal
In short: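 Vascular primary endothelium (human umbilical vein) was exposed to chemicals and assayed 24 h later. VCAM-1 levels came from ELISA, with DMSO serving as baseline for bidirectional fitting.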

[11] = BSK_4H_Eotaxin3: BioMAP Diversity Plus: 4H Assay for Eotaxin 3 Biomarker Activity (AID 2283000); details: primary human endothelial cells (HUVEC); actives raise or lower the signal
In short: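 Human umbilical vein endothelial cells (BSK_4H system) dosed with test chemical; Eotaxin-3 (CCL26) measured by ELISA 24 h after dosing. Bidirectional curve fitting relative to DMSO negative control as baseline.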

[12] = molecular target: human Peroxisome Proliferator-activated Receptor alpha (PPARa), PPARA (gene 5465) (UniProt Q07869); assay: ATG_PPARa_TRANS: Attagene TRANS-FACTORIAL HepG2 Assay for human Peroxisome Proliferator-activated Receptor alpha (PPARa) (AID 2283001; active means hit-call score of the fitted dose curve at least 0.9, where 1 is the maximum)
Chain of human Peroxisome Proliferator-activated Receptor alpha (PPARa), PPARA (gene 5465) (Q07869 whole entry, looked up, the tested form may be a part): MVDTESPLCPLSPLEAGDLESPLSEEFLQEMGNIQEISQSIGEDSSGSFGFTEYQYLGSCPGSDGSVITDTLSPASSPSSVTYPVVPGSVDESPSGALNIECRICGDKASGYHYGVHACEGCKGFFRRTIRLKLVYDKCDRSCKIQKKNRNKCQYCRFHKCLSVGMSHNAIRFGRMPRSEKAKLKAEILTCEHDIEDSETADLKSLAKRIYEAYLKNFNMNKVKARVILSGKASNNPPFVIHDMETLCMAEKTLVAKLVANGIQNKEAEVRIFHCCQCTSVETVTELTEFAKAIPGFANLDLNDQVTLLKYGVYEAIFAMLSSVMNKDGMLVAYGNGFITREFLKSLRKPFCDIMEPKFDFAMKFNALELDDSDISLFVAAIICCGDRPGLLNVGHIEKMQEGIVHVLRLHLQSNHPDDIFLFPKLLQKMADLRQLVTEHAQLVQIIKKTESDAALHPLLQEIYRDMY
In short: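 Exposure: 24 h, transiently transfected HepG2 cells. Endpoint: GAL4-UAS reporter mRNA, RT-PCR with capillary electrophoresis fluorescence. Baseline: DMSO; increases fitted.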

[13] = read-out: Intercellular Adhesion Molecule 1 (ICAM1), ICAM1 (gene 3383); assay: BSK_3C_ICAM1: BioMAP Diversity Plus: 3C Assay for Intercellular Adhesion Molecule 1 (ICAM1) Biomarker Activity (AID 2283003); details: primary human endothelial cells (HUVEC); actives raise or lower the signal
In short: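 ELISA read-out of ICAM-1; HUVEC (primary human), 3C system, 24 h post-dosing; bidirectional fit vs DMSO baseline.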

[14] = molecular target: human Retinoic Acid Receptor beta (RARb), RARB (gene 5915) (UniProt P10826); assay: ATG_RARb_TRANS: Attagene TRANS-FACTORIAL HepG2 Assay for human Retinoic Acid Receptor beta (AID 2283004; active means hit-call score of the fitted dose curve at least 0.9, where 1 is the maximum)
Chain of human Retinoic Acid Receptor beta (RARb), RARB (gene 5915) (P10826 whole entry, looked up, the tested form may be a part): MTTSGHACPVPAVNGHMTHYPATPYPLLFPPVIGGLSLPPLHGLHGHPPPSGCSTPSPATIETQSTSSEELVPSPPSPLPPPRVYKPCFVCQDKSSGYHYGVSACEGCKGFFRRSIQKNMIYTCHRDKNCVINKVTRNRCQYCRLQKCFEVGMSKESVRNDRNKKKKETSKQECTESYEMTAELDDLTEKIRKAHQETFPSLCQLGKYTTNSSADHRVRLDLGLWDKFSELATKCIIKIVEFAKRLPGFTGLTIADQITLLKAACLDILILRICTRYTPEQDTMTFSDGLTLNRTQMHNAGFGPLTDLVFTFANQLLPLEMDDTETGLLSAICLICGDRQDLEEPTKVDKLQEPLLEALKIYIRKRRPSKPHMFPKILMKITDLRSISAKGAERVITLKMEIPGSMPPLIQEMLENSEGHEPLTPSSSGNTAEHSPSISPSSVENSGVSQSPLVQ
In short: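 Induction of reporter mRNA from a chimeric RARb-Gal4 construct was measured by RT-PCR, FAM labelling, HpaI digestion and capillary electrophoresis. Measurements followed 24 h compound treatment of transiently transfected human HepG2 liver cells, with DMSO as baseline.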

[15] = molecular target: Retinoic acid receptor alpha (Homo sapiens) (UniProt P10276); assay: ATG_RARa_TRANS: Attagene TRANS-FACTORIAL HepG2 Assay for human Retinoic Acid Receptor alpha (RARa) (AID 2283005; active means hit-call score of the fitted dose curve at least 0.9, where 1 is the maximum)
Chain of Retinoic acid receptor alpha (Homo sapiens) (P10276 whole entry, looked up, the tested form may be a part): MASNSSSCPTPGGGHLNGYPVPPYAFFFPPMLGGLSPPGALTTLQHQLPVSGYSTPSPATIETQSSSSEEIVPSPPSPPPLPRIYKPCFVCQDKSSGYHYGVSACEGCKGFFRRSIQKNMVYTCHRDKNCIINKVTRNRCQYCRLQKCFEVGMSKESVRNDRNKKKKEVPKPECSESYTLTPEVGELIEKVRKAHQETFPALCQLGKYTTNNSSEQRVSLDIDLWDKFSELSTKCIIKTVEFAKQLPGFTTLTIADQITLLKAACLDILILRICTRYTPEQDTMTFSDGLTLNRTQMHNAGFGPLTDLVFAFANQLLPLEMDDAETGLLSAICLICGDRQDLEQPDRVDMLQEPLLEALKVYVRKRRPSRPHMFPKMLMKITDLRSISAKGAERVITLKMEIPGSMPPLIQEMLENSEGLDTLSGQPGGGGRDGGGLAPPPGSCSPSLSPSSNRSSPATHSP
In short: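 HepG2 cells transiently transfected with multiple reporter units expressing chimeric RARα-GAL4 fusion, with GAL4-UAS-driven reporters. After 24 h compound exposure, reporter mRNA induction quantified by RT-PCR and capillary electrophoresis with fluorescent labeling; gain-of-signal fitted relative to DMSO control.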

[16] = BSK_3C_Proliferation: Cell Proliferation Assessment in the BioMAP Diversity Plus: 3C Assay (AID 2283006); details: primary human endothelial cells (HUVEC);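 on AC50: potency may reflect either rise or fall in cell number versus DMSO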
In short: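 HUVEC, sub-confluent; 48 h chemical exposure; 10% TCA fix, 0.1% SRB stain, A560 total protein. Gain or loss of signal fitted both directions vs DMSO control.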

[17] = molecular target: Nuclear receptor subfamily 1 group I member 2 (Homo sapiens) (UniProt O75469); assay: ATG_PXR_TRANS: Attagene TRANS-FACTORIAL HepG2 Assay for human Pregnane X Receptor (PXR) (AID 2283008; active means hit-call score of the fitted dose curve at least 0.9, where 1 is the maximum)
Chain of Nuclear receptor subfamily 1 group I member 2 (Homo sapiens) (O75469 whole entry, looked up, the tested form may be a part): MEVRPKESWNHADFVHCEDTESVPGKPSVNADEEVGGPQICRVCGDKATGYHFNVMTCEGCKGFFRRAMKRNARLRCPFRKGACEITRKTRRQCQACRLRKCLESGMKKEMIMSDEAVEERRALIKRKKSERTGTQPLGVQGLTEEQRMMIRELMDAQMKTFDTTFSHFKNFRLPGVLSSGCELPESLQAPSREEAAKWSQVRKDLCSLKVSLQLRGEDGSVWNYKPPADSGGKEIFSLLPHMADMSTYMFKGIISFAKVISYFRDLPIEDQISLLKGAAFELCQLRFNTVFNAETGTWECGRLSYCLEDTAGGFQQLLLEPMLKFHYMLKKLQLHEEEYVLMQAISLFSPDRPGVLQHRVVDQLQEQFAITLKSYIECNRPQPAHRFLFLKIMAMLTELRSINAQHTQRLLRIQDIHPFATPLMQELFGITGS
In short: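 Trans-factorial format: exogenous NR-Gal4 fusion activity, not endogenous factor, in transfected human HepG2 liver cells. After 24 h dosing, RNA isolated, reverse-transcribed, amplified and resolved by capillary electrophoresis; induction scored versus DMSO.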

[18] = molecular target: human Retinoic Acid Receptor gamma (RARg), RARG (gene 5916) (UniProt P13631); assay: ATG_RARg_TRANS: Attagene TRANS-FACTORIAL HepG2 Assay for human Retinoic Acid Receptor gamma (RARg) (AID 2283009; active means hit-call score of the fitted dose curve at least 0.9, where 1 is the maximum)
Chain of human Retinoic Acid Receptor gamma (RARg), RARG (gene 5916) (P13631 whole entry, looked up, the tested form may be a part): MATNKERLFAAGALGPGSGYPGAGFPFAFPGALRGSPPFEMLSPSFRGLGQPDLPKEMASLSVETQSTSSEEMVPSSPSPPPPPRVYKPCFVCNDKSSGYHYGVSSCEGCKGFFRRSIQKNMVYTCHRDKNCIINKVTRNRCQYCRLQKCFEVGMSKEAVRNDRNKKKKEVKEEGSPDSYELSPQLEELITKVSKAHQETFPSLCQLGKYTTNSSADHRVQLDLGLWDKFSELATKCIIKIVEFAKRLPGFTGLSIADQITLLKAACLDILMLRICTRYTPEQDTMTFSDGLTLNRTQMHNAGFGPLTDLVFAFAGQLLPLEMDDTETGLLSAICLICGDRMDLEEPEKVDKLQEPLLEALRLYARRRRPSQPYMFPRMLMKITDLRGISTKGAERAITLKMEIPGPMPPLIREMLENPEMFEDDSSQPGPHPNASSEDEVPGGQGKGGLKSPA
In short: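 Readout: reporter transcript levels via RT-PCR, 6-FAM primer-extension labelling, HpaI digestion and capillary electrophoresis. Cells: HepG2 carrying transfected RARg-GAL4 chimera plus UAS reporter set. Dosing 24 h; DMSO negative control.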

[19] = molecular target: Peroxisome proliferator-activated receptor gamma (Homo sapiens) (UniProt P37231); assay: ATG_PPARg_TRANS: Attagene TRANS-FACTORIAL HepG2 Assay for human Peroxisome Proliferator-activated Receptor-gamma (PPARg) (AID 2283007; active means hit-call score of the fitted dose curve at least 0.9, where 1 is the maximum)
Chain of Peroxisome proliferator-activated receptor gamma (Homo sapiens) (P37231 whole entry, looked up, the tested form may be a part): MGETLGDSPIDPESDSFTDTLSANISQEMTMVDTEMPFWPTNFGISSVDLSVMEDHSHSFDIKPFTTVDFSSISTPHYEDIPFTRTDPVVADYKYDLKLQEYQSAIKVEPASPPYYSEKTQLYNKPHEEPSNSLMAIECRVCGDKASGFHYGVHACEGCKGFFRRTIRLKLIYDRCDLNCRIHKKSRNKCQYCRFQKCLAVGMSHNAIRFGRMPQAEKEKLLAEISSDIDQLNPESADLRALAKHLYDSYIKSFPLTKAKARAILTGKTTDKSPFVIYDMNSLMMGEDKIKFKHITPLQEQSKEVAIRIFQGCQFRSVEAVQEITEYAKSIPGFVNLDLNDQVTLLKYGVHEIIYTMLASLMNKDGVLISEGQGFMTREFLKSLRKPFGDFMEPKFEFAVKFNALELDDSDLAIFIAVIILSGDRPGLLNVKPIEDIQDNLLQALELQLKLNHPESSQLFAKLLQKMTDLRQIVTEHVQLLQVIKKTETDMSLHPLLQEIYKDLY
In short: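 HepG2 cells transiently transfected with multiplexed GAL4-UAS reporter units and exogenous chimeric NR-Gal4 proteins; reporter mRNA quantified after 24 h compound exposure by RT-PCR, fluorescent labelling, HpaI digestion and capillary electrophoresis; gain-of-signal fitted versus DMSO baseline.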

[20] = molecular target: human Peroxisome Proliferator-activated Receptor delta (PPARd), PPARD (gene 5467) (UniProt Q03181); assay: ATG_PPARd_TRANS: Attagene TRANS-FACTORIAL HepG2 Assay for human Peroxisome Proliferator-activated Receptor delta (PPARd) (AID 2283002; active means hit-call score of the fitted dose curve at least 0.9, where 1 is the maximum)
Chain of human Peroxisome Proliferator-activated Receptor delta (PPARd), PPARD (gene 5467) (Q03181 whole entry, looked up, the tested form may be a part): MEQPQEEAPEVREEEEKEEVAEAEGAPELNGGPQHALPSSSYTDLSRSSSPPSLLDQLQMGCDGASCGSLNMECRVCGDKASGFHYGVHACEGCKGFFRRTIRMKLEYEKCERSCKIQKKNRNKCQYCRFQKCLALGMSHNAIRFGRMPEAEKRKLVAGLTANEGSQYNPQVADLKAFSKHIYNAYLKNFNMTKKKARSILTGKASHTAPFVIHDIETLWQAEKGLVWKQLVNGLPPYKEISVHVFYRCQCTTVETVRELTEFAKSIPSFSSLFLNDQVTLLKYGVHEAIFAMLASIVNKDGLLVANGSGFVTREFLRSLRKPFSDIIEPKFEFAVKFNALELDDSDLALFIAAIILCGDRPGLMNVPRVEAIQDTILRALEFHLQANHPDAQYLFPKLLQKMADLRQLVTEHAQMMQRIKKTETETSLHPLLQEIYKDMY
In short: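 Measured quantity: GAL4-UAS reporter transcript induction in HepG2 after 24 h chemical dosing, with NR-Gal4 chimeras supplied by transient transfection. Detection by RT-PCR and capillary electrophoresis; upward fit against DMSO.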

Measured: AC50

COc1cc(OC)nc(NC(=O)NS(=O)(=O)c2cc(NC=O)ccc2C(=O)N(C)C)n1
not listed: [19] | [20]
inactive: all other assays above

[2H]C1([2H])[n+]2ccccc2-c2cccc[n+]2C1([2H])[2H]
active: [2] 50 µM | [3] 13.3 µM | [4] 13.2 µM | [5] 14.8 µM | [16] 31.7 µM
not listed: [12] | [14] | [15] | [17] | [18] | [20]
inactive: all other assays above

O=S(=O)(O)C(F)(F)C(F)(F)C(F)(F)C(F)(F)C(F)(F)C(F)(F)C(F)(F)C(F)(F)F
active: [1] 111 µM | [2] 133 µM | [5] 24.7 µM [middle of 9 runs] | [6] 135 µM and 54.7 µM | [7] 108 µM and 66.1 µM and 240 µM | [9] 32.8 µM | [11] 17.5 µM | [13] 25.3 µM | [16] 31.9 µM
inactive: [1] | [2] | [5] | [6] | [7] | [8] | [9] | [10] | [11] | [12] | [13] | [16] | [17]

CNC(=O)Oc1ccccc1OC(C)C
not listed: [13] | [15] | [18] | [20]
inactive: all other assays above

N#Cc1c(Cl)c(Cl)c(Cl)c(C#N)c1Cl
active: [5] 0.0739 µM | [6] 143 nM | [8] 1.37 µM | [9] 1.8 µM | [10] 1.06 µM | [11] 1.82 µM | [16] 0.148 µM | [17] 0.324 µM
not listed: [3] | [13]
inactive: all other assays above
